Laboratory results: PubChem BioAssay
A number with no mark means an inactive call. For part of these data: Measured potencies and affinities stand elsewhere. Calls of active or inactive are those of the source. Unless noted, no rule for the calls is given here.

Key:
[1] = antimalarial activity against Dd2 strain (AID 2302;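 active = growth inhibition above 50% at the single 2 µM test dose, taken to imply half-maximal potency below 2 µM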;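 also: 0% = DMSO untreated growth and 100% = chloroquine plus artemisinin killed control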); conditions: P. falciparum Dd2 in RBCs, LDH growth readout, 72 h; at 2 µM; active compounds read high
[2] = HepG2 cytotoxicity, primary screen, cytotoxicity control for P. falciparum antimalarial project, cell-based, ATP luminescence (AID 2303;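 active = inhibition above 50%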;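 also: 0% = DMSO wells and 100% = digitonin-killed cells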); conditions: HepG2 viability, 24-48 h, at 10 µM, active compounds read high
[3] = target: L-lactate dehydrogenase (Plasmodium falciparum (isolate CDC / Honduras)) (UniProt Q27743); experiment: PfLDH activity inhibition – cell lysate, 3D7 strain, counter-screen for P. falciparum growth inhibition project (AID 2304);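 also: 0% = vehicle and 100% = reference inhibitor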; conditions: P. falciparum 3D7 crude extract, LDH APAD/NBT absorbance; at 2 µM; active compounds read high
L-lactate dehydrogenase (Plasmodium falciparum (isolate CDC / Honduras)), sequence (Q27743 whole entry, looked up): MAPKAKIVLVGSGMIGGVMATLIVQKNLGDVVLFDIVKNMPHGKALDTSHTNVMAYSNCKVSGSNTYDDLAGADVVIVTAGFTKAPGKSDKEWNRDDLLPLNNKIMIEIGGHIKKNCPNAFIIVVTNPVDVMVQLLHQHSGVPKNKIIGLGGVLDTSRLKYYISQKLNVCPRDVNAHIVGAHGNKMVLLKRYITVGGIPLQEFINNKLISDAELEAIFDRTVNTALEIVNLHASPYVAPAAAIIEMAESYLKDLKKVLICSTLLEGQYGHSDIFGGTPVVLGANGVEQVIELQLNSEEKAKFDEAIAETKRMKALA

[4] = inhibition of 3D7 malaria parasite growth – strain 3D7 (AID 2306);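 also: 0% = DMSO wells and 100% = chloroquine plus artemisinin control wells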; conditions: P. falciparum 3D7 erythrocytic growth, LDH absorbance, 72 h; at 2 µM; active compounds read high
[5] = target: Calcium-dependent protein kinase 1 (Plasmodium falciparum (isolate 3D7)) (UniProt P62344); experiment: PfCDPK1 kinase inhibitors, biochemical, TCAMS library (AID 1159585; cut-off not given, nearly all actives have IC50 up to about 0.98 µM;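 also: inhibitors leave more ATP so luminescence rises with inhibition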); conditions: recombinant PfCDPK1, Kinase-Glo ATP depletion luminescence
Calcium-dependent protein kinase 1 (Plasmodium falciparum (isolate 3D7)), sequence (P62344 whole entry, looked up): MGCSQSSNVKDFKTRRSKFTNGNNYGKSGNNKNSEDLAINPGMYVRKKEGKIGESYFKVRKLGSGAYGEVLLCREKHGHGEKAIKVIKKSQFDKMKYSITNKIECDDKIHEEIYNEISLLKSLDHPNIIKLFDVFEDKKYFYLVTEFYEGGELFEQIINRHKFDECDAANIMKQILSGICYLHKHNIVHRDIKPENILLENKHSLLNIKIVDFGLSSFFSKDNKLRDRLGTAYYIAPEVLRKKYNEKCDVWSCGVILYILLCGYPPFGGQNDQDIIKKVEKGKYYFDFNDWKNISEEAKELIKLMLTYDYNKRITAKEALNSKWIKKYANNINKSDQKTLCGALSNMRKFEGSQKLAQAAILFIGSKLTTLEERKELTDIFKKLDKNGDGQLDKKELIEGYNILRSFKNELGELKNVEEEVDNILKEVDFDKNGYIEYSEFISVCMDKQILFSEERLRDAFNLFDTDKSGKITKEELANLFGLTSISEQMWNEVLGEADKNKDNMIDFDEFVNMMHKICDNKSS

[6] = target: Plasmodium falciparum protein kinase 6 (PK6, PF3D7_1337100) (UniProt Q8IDW1); experiment: PfPK6 kinase inhibitors, biochemical, TCAMS library (AID 1159586); conditions: recombinant PfPK6, Kinase-Glo ATP depletion luminescence
Plasmodium falciparum protein kinase 6 (PK6, PF3D7_1337100), sequence (Q8IDW1 1-305): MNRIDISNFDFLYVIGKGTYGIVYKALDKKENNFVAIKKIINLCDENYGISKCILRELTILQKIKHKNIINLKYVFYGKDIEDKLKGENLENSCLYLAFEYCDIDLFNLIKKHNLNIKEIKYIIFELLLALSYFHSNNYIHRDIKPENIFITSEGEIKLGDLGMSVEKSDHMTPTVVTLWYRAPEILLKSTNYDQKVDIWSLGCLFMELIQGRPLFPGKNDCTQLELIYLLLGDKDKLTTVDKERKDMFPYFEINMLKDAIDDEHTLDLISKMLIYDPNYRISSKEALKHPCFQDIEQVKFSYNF

[7] = target: Protein kinase 7 (PK7), Plasmodium falciparum 3D7 (PF3D7_0213400) (UniProt Q7YTF7); experiment: inhibition of Plasmodium PK7 catalytic activity – biochemical, TCAMS antimalarial set, Kinase-Glo luminescence (AID 1159587); conditions: recombinant PfPK7, Kinase-Glo ATP depletion luminescence
Protein kinase 7 (PK7), Plasmodium falciparum 3D7 (PF3D7_0213400), sequence (Q7YTF7 1-343): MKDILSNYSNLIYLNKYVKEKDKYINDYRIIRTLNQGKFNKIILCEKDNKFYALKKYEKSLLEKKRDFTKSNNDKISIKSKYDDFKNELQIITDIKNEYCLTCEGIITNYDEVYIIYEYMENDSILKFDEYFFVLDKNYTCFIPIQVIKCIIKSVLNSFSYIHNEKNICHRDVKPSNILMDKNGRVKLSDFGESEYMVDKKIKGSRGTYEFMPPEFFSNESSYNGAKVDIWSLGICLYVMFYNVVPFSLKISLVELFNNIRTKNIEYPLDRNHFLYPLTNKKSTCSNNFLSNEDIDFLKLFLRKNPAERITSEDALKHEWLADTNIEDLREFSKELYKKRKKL

[8] = target: Calcium-dependent protein kinase 4 (Plasmodium falciparum (isolate 3D7)) (UniProt Q8IBS5); experiment: PfCDPK4 kinase inhibitors, biochemical, TCAMS library (AID 1159588; cut-off not given, nearly all actives have IC50 up to about 0.91 µM); conditions: recombinant PfCDPK4, Kinase-Glo ATP depletion luminescence
Calcium-dependent protein kinase 4 (Plasmodium falciparum (isolate 3D7)), sequence (Q8IBS5 whole entry, looked up): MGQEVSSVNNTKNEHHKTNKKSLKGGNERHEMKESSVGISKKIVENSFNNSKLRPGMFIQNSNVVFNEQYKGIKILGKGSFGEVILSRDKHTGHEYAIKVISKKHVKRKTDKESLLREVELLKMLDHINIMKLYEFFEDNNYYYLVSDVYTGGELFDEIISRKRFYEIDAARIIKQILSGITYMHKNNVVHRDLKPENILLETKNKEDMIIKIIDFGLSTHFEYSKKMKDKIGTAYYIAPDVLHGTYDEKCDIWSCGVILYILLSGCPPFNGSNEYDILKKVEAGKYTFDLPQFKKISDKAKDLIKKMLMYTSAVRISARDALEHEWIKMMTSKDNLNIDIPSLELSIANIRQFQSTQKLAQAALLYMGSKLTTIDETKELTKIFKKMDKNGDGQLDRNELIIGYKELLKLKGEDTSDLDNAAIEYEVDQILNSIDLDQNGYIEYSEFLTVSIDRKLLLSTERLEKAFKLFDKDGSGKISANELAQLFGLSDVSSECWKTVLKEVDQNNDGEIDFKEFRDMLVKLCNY

Row | Structure (SMILES) | growth inhibition [1] | inhibition [2] | inhibition [3] | growth inhibition [4] | outcome [5] | outcome [6] | outcome [7] | outcome [8]
1 | Cn1cnc(CCNC(=O)c2cccc(-c3csc(-c4nc5ccccc5[nH]4)c3)c2)c1 | 26% | 33% | 0% | 101% (active) | inactive | inactive | inactive | inactive
2 | CCOC(=O)C1CCN(CCCNC(=O)/C(=C/C=C/c2cc3cc(Cl)c(Cl)cc3[nH]2)OC)CC1 | 78% (active) | 23% | -6% | 87% (active) | inactive | inactive | inactive | inactive
3 | Fc1ccc2nc(-c3cccc(-c4cccc(CNCCc5ccncc5)c4)c3)[nH]c2c1 | 88% (active) | 22% | 2% | 100% (active) | inactive | inactive | inactive | inactive
4 | O=C(/C=C/c1ccc(Cl)c(Cl)c1)NCCCCCN1CCC(NC(=O)Nc2cc(F)ccc2F)CC1 | 22% | 78% (active) | 3% | 98% (active) | inactive | inactive | inactive | inactive
5 | COc1cc(Br)c(NC(=O)Nc2ccc(C(F)(F)F)c(O[C@@H]3CCN(C)C3)c2)cc1OC | 27% | 10% | -1% | 97% (active) | inactive | inactive | inactive | inactive
6 | CCC(C)NS(=O)(=O)c1ccc2nc(Nc3ccc(C)cc3)n(C3CCCCC3)c2c1 (stereo not drawn) | 97% (active) | -9% | -4% | 97% (active) | inactive | inactive | inactive | inactive
7 | CCOC(=O)c1ccc(-c2cnc(N)c(-c3nc4c(C)cccc4[nH]3)c2)cc1 | 79% (active) | 43% | -4% | 102% (active) | inactive | inactive | inactive | inactive
8 | COc1ccccc1N(C)CCNc1cc(C)nc(Nc2ccc(C)cc2)n1 | 25% | 9% | 0% | 93% (active) | inactive | inactive | inactive | inactive
9 | COc1ccc2nc(C)cc(NN=Cc3ccc([N+](=O)[O-])o3)c2c1 | 100% (active) | 18% | -5% | 100% (active) | inactive | inactive | inactive | inactive
10 | C=CC(=O)Nc1ccc(Cl)cc1C(O)c1ccccc1 (stereo not drawn) | 5% | -5% | 0% | 100% (active) | inactive | inactive | inactive | inactive
11 | O=C(Nc1ccc(Cn2ncc(N3CCCNCC3)c(Cl)c2=O)cc1)Nc1cccc(C(F)(F)F)c1 | 30% | 20% | 0% | 101% (active) | inactive | inactive | inactive | inactive
12 | Cc1ccc(-c2ccc(NC(=O)N3CCc4cc(Br)c(N5CCN(C)CC5)cc43)cc2)cn1 | 16% | 86% (active) | -3% | 80% (active) | inactive | inactive | inactive | inactive
13 | CC(C)(C(=O)Nc1ccc(N2CCC3(CCCN(CC4CC4)C3)CC2)c(Cl)c1)c1cccc(C(F)(F)F)c1 | 0% | 27% | 4% | 92% (active) | inactive | inactive | inactive | inactive
14 | CCCCNC(=O)[C@H](CC1CCCCC1)NC(=O)c1ccc(O)c(-c2ccc(OC)cc2)c1 | 12% | -8% | 5% | 89% (active) | inactive | inactive | inactive | inactive
15 | CCN(CC)C(=NCCCCCCN=C(/N=C(/N)Nc1ccc(C)cc1)N(CC)CC)/N=C(/N)Nc1ccc(C)cc1 | 98% (active) | 10% | -3% | 97% (active) | inactive | inactive | inactive | inactive
16 | CN1CCC(Oc2ccc(CN3CC[C@H](NC(=O)c4cc(F)cc(F)c4)C3)c3ccccc23)C1 (stereo partly drawn) | 23% | 26% | 5% | 98% (active) | inactive | inactive | inactive | inactive
17 | Cc1cc(-c2ccc(S(=O)(=O)Nc3cc4c(cc3OC(C)C)CCN(C)CC4)cc2)ccc1Cl | 19% | 33% | -1% | 90% (active) | inactive | inactive | inactive | inactive
18 | CCN(CC)CCCN(Cc1ccc(-c2ccc(C(F)(F)F)cc2)cc1)C(=O)Cn1c(SCc2cccc(F)c2F)cc(=O)c2ccccc21 | 82% (active) | 45% | 7% | 87% (active) | inactive | inactive | inactive | inactive

Row | Structure (SMILES) | growth inhibition [1] | inhibition [2] | inhibition [3] | growth inhibition [4] | outcome [5] | outcome [6] | outcome [7] | outcome [8]
19 | CC(O)C1CCCCN1C(=O)c1ccc(-c2ccc(-c3nc4ccc(F)cc4[nH]3)cc2)cc1 (stereo not drawn) | 99% (active) | 43% | -3% | 101% (active) | inactive | inactive | inactive | inactive
20 | COc1cccc(Nc2nc(Nc3cccc(C#N)c3)cc(C(F)(F)F)n2)c1 | 45% | 15% | 3% | 99% (active) | inactive | inactive | inactive | inactive
21 | COc1cccc(C(=O)NCCc2cccc(Cl)c2)c1Oc1ccccc1 | 90% (active) | 28% | -1% | 97% (active) | inactive | inactive | inactive | inactive
22 | COc1c(C2CCN(CCCCNC(=O)C=Cc3cc4cc(Cl)ccc4o3)CC2)ccc2c1CCCC2 | 19% | 33% | 2% | 87% (active) | inactive | inactive | inactive | inactive
23 | CCCCc1cc(N2CCC(NC(C)=O)C2)nc(Nc2ccc(C)cc2)n1 (stereo not drawn) | 1% | 2% | -8% | 95% (active) | inactive | inactive | inactive | inactive
24 | CC(C)CCN1CCC(Oc2ccc(NC(=O)c3cccs3)cc2Cl)CC1 | 96% (active) | 31% | -6% | 97% (active) | inactive | inactive | inactive | inactive
25 | c1ccc2c(C3CCN(CCCCOc4ccc5c(c4)CCN(C4CCC4)CC5)CC3)c[nH]c2c1 | 100% (active) | 80% (active) | -3% | 102% (active) | inactive | inactive | inactive | inactive
26 | Cn1nc(-c2ccc(NC(=O)Nc3cc(C(F)(F)F)ccc3F)c(F)c2)c2cnc(NCCCN3CCOCC3)nc21 | 62% (active) | 31% | 3% | 100% (active) | inactive | inactive | inactive | inactive
27 | CCCCC1=CC2C(=O)C(C(=O)OC)=CN=C2C=C1OCc1ccccc1 (stereo not drawn) | 98% (active) | 7% | 2% | 99% (active) | inactive | inactive | inactive | inactive
28 | N=C(N)c1ccc(C(=O)Nc2cccc(C(=N)N)c2)cc1 | 82% (active) | 13% | -2% | 88% (active) | inactive | inactive | inactive | inactive
29 | CN1CCN(CC(=O)Nc2ccc(-c3cccc(-c4nc5ccc(C(F)(F)F)cc5[nH]4)c3)cc2)CC1 | 93% (active) | 45% | -5% | 101% (active) | inactive | inactive | inactive | inactive
30 | CCN1CCN(c2cc(C)c3cc(NC(=O)c4cccc(Cl)c4)ccc3n2)CC1 | 58% (active) | 4% | -4% | 100% (active) | inactive | inactive | inactive | inactive
31 | Cc1ccc(O)cc1Nc1ccnc2cc(-c3csc(CNCCN4CCOCC4)n3)ccc12 | 99% (active) | 6% | -3% | 101% (active) | inactive | inactive | inactive | inactive
32 | Cc1cccc2[nH]c(-c3ccc(-c4ccc(CN5CCN(CCC#N)CC5)cc4)cc3)nc12 | 27% | 48% | 0% | 91% (active) | inactive | inactive | inactive | inactive
33 | CC1(C)N=C(N)NC(Nc2ccc(Cl)cc2)=N1 | -1% | 8% | -2% | 97% (active) | inactive | inactive | inactive | inactive
34 | COCCN1CCC(C(=O)NCC(C)(C)c2nc(-c3ccc(Br)c(O)c3)c(-c3ccncc3)[nH]2)CC1 | 6% | -12% | 3% | 99% (active) | inactive | inactive | inactive | inactive
35 | CN(C)c1ccc(CN2CCCCC(NC(=O)c3cc(-c4ccccc4Cl)cs3)C2)cc1 (stereo not drawn) | 14% | 10% | -3% | 91% (active) | inactive | inactive | inactive | inactive
36 | O=C(C=Cc1ccc(Cl)c(Cl)c1)NCCCCCN1CCC(CCCNC(=O)c2sc3ccccc3c2Cl)CC1 | 40% | 99% (active) | -5% | 93% (active) | inactive | inactive | inactive | inactive
